The text below walks through data of PubChem BioAssay (NCI).

Experiment [1] in a line: NCI Yeast Anticancer Drug Screen. Data for the rad50 strain (AID 155).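 Also: 0% = growth of vehicle-only cultures of the same strain.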 As to conditions: S. cerevisiae rad50 strain growth inhibition; at 50.0 µM; stronger effect = higher value. The procedure, abridged: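 Growth of the mutant yeast was measured after compound exposure and referenced to vehicle-treated cultures.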
Experiment [2] can be described thus: NCI Yeast Anticancer Drug Screen. Data for the mec2-1 strain (AID 157). Particulars: S. cerevisiae mec2-1 strain, at 50.0 µM, stronger effect = higher value. The procedure, abridged: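 Vehicle-treated cultures served as reference for growth inhibition of compound-exposed mec2-1 yeast.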
Experiment [3] is described as follows: NCI Yeast Anticancer Drug Screen. Data for the sgs1 mgt1 strain (AID 161).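 Also: 0% = growth of cultures given vehicle only.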 Particulars: S. cerevisiae sgs1 mgt1 strain, at 50.0 µM, stronger effect = higher value. The method, boiled down: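 Mutant yeast exposed to compound; growth scored against vehicle-only wells.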
The nature of experiment [4]: NCI Yeast Anticancer Drug Screen. Data for the cln2 rad14 strain (AID 165).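 Also: 0% = growth equal to vehicle treated cultures.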 Particulars: S. cerevisiae cln2 rad14 strain, at 50.0 µM, stronger effect = higher value. The procedure, abridged: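 Each compound was tested on cln2 rad14 yeast. Inhibition of growth was calculated against vehicle-exposed controls.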
Experiment [5] in a line: NCI Yeast Anticancer Drug Screen. Data for the bub3 strain (AID 167). As to conditions: S. cerevisiae bub3 mutant strain, at 50.0 µM, stronger effect = higher value. The procedure, abridged: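 Whole-cell yeast assay. The mutant strain was incubated with compounds, and growth inhibition was determined by comparison with vehicle-treated cells.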
Experiment [6] in a line: NCI Yeast Anticancer Drug Screen. Data for the mlh1 rad18 strain (AID 175). As to conditions: S. cerevisiae mlh1 rad18 strain growth inhibition; at 50.0 µM; stronger effect = higher value. The method, boiled down: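 Vehicle-treated cultures served as the reference for growth inhibition in a yeast strain carrying DNA damage repair alterations exposed to each compound.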

“And” between values parts separate entries of the source, which are not always exact repeats. Identical values can stand only once. Compounds without any hit were thinned out: in the full panel of roughly 79,000, 15% have a hit. The source holds several records for some structures; these can differ, active in one and inactive in another. The source made the active and inactive calls. Rule as the data show it: active = growth inhibition above about 70%; inactive = the rest. Where a SMILES comes first, the peptide text is derived from it. [ ]: non-standard residue; d: D form. The star is where a group is joined. ξ: configuration not given here. ξNMe2Val = CC(C)C(C(=O)*)N(C)C; NMeV = CN[CH](C(=O)O)C(C)C; NHBn = c1ccc(CN*)cc1

Turning to `COP(=O)(OC)/C(C#N)=C/c1ccco1`, the growth inhibition in experiment [1] was -35.3% (inactive); in experiment [2], -29.1% (inactive); in experiment [3], -46.5% (inactive); in experiment [4], -27.8% (inactive); in experiment [5], -42.6% (inactive); in experiment [6], -41.1% (inactive).

Regarding `COc1ccc(C(=O)O)cc1OC`, the growth inhibition in experiment [1] was -0.25% (inactive); in experiment [2] it was 9.45% (inactive); in experiment [3], -18.8% (inactive); in experiment [4], 7.4% (inactive); in experiment [5] it was -9.5% (inactive); in experiment [6], 5% (inactive).

`N#CC1(c2ccccc2)CCCC1`: the growth inhibition in experiment [1] was 5.7% (inactive); in experiment [2], 8.25% (inactive); in experiment [3] it was -4.7% (inactive); in experiment [4] it was 11.6% (inactive); in experiment [5], -4.05% (inactive); in experiment [6], 2.2% (inactive).

For the compound `CC(Cl)CN1COc2ccc3ccc4c(c3c2C1)CN(CC(C)Cl)CO4` (configuration not stated), the growth inhibition is 29.1% (inactive) in experiment [1]; 14.4% (inactive) in experiment [2]; 28.4% (inactive) in experiment [3]; -17.9% (inactive) in experiment [4]; 6% (inactive) in experiment [5]; 34.1% (inactive) in experiment [6].

As for `COc1ccc(CCNCc2ccc3ccccc3n2)cc1OC`, the growth inhibition in experiment [1] was -0.35% (inactive); in experiment [2], -10.5% (inactive); in experiment [3], 7.2% (inactive); in experiment [4], -16.4% (inactive); in experiment [5], -11.5% (inactive); in experiment [6], 7.5% (inactive).

Consider `Cc1cc(Cl)nc(N)n1`, for which the growth inhibition in experiment [1] was -5.3% (inactive); in experiment [2], 4.55% (inactive); in experiment [3], -5.4% (inactive); in experiment [4] it was -13.9% (inactive); in experiment [5], 10.1% (inactive); in experiment [6], -21.4% (inactive).

As to `CC(C)C(NC(=O)C(C(C)C)N(C)C)C(=O)N(C)C(C(=O)N1CCCC1C(=O)N1CCCC1C(=O)NCc1ccccc1)C(C)C` (configuration not stated) (ξNMe2Val-V[NMeV]PP-NHBn; configuration not given here), the growth inhibition in experiment [1] is -18.3% (inactive); in experiment [2], -17.7% (inactive); in experiment [3], -22.9% (inactive); in experiment [4] it was 12% (inactive); in experiment [5], 3.55% (inactive); in experiment [6], -47% (inactive).

On to `COC1=CC2C3Cc4c(-c5cc(OC)c(O)c6c5CC5C7C=C(OC)C(=O)CC67CCN5C)cc(OC)c(O)c4C2(CCN3C)CC1=O` (configuration not stated), for which the growth inhibition in experiment [1] was -2.7% (inactive) and -3.05% (inactive); in experiment [2], 1.25% (inactive) and 2.55% (inactive); in experiment [3], -2.75% (inactive) and -13.1% (inactive); in experiment [4] it was 0.25% (inactive) and -10.2% (inactive); in experiment [5] it was -2.45% (inactive) and -0.65% (inactive); in experiment [6], 3.7% (inactive) and 12.1% (inactive).

For `NC1=C(c2nc(-c3ccccc3)cs2)C(c2ccco2)c2c(c3ccccc3oc2=O)O1` (configuration not stated), the growth inhibition in experiment [1] was -4.7% (inactive); in experiment [2] it was 5.05% (inactive); in experiment [3], 23.8% (inactive); in experiment [4] it was 13.2% (inactive); in experiment [5], 6.35% (inactive); in experiment [6] it was 12.9% (inactive).

Turning to `C=CCN(CC=C)C1CCOC(OC)C1O` (configuration not stated), the growth inhibition was -19.4% (inactive) in experiment [1]; -20.5% (inactive) in experiment [2]; -9.35% (inactive) in experiment [3]; -5.05% (inactive) in experiment [4]; -12% (inactive) in experiment [5]; -14.2% (inactive) in experiment [6].

For the compound `CN(C)CCNC(=O)c1ccc([N+](=O)[O-])c(C(C)(C)C(=O)Nc2ccc(N(CCCl)CCCl)cc2)c1`, the growth inhibition was -1% (inactive) in experiment [1]; -24.4% (inactive) in experiment [2]; 8.9% (inactive) in experiment [3]; -44.2% (inactive) in experiment [4]; -10.8% (inactive) in experiment [5]; -24.9% (inactive) in experiment [6].

As to `CC(=O)c1ccccc1O.[Cr]`, the growth inhibition was 3.05% (inactive) in experiment [1]; -32.3% (inactive) in experiment [2]; 19.3% (inactive) in experiment [3]; 3.75% (inactive) in experiment [4]; -18.3% (inactive) in experiment [5]; 21.2% (inactive) in experiment [6].

Take `C=C1C(=O)OC2CC3(C)OC3CC/C(C)=C/C(OC(C)=O)C12` (configuration not stated): the growth inhibition in experiment [1] is 27.1% (inactive); in experiment [2] it was 37.4% (inactive); in experiment [3] it was 29.6% (inactive); in experiment [4], 21.1% (inactive); in experiment [5], 45.1% (inactive); in experiment [6] it was 38% (inactive).

Consider `Nc1ncnc2c1ncn2C1OC(CO)C2NP(=O)(N(CCCl)CCCl)OC21` (configuration not stated), for which the growth inhibition is 6.1% (inactive) and 16.9% (inactive) in experiment [1]; -6.2% (inactive) and 1.7% (inactive) in experiment [2]; -22.1% (inactive) and -19.3% (inactive) in experiment [3]; -8.1% (inactive) and 5.15% (inactive) in experiment [4]; -6.15% (inactive) and -15.6% (inactive) in experiment [5]; -38% (inactive) and -8.55% (inactive) in experiment [6].

With `Clc1cc[c]([Pb]([Cl])([Cl])[c]2ccc(Cl)cc2)cc1`, the growth inhibition in experiment [1] was 22.9% (inactive); in experiment [2] it was 17% (inactive); in experiment [3] it was 27.9% (inactive); in experiment [4], 52.2% (inactive); in experiment [5] it was 36.5% (inactive); in experiment [6] it was 13.7% (inactive).

On to `CC1=CC(=O)CC2(C)CCC(C(C)CC(=O)CC(C)C)CC12OO` (configuration not stated), for which the growth inhibition was 89.4% (active) and 88.8% (active) in experiment [1]; 92.3% (active) and 92% (active) in experiment [2]; 91.6% (active) and 91.4% (active) in experiment [3]; 91.8% (active) and 91.7% (active) in experiment [4]; 89.4% (active) in experiment [5]; 91.3% (active) and 89.5% (active) in experiment [6].

Consider `COc1cc2c(cc1OC)C13CCN4CC5=CCOC(CC(=O)O)C(C5CC41)C3N2` (configuration not stated), for which the growth inhibition was 14.2% (inactive) and -40.6% (inactive) in experiment [1]; 26.1% (inactive) and -27.1% (inactive) in experiment [2]; 47.1% (inactive) and -32.6% (inactive) in experiment [3]; 91.8% (active) and 10.6% (inactive) in experiment [4]; -18.6% (inactive) and -38.2% (inactive) in experiment [5]; 3.35% (inactive) and -34.1% (inactive) in experiment [6].
